Source: PubChem BioAssay (Tox21)
Results filed as inconclusive are left out. Calls of active or inactive are those of the source. Unless noted, calls come from the whole dose curve; as a rule, active = well fitted curve in the direction sought with a large enough effect in the repeat runs; inconclusive = weak or mixed curves; inactive = no such curve, though single readings can be large; an effect the other way counts as inactive or inconclusive.

Legend:
[1] = qHTS assay to identify small molecule antagonists of the estrogen related receptor (ERR) signaling pathway from Tox21 library (AID 1224848); note: nearly all actives have a fitted effect of over 50% in size; note: potency is the fitted concentration of half-maximal effect
Outline: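 Cells: ERR line, 2,000/well; 6 h preincubation 37 C/5% CO2. Cpd in DMSO via pin tool; 18 h, 37 C. ONE-Glo, 30 min RT, luminescence.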

[2] = qHTS assay to identify small molecule agonists of the estrogen related receptor (ERR) signaling pathway from Tox21 library (AID 1224849; calls by dose curve; note: nearly all actives have a fitted effect of over 15% in size); conditions: ERR reporter cell line, ONE-Glo luciferase, 18 h; at 92.4 µM (top of the series) unless noted
Outline: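 ERR reporter cell line (NTP) seeded, rested 6 h at 37 C/5% CO2, then pinned with Tox21 compounds in DMSO. After 18 h at 37 C, ONE-Glo luciferase luminescence was read following 30 min at room temperature.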

[3] = qHTS RealTime-Glo MT Cell Viability Assay in HepG2 cells - 24 hour (AID 1224867); note: nearly all actives have a fitted effect of over 50% in size; note: potency is the fitted concentration of half-maximal effect
Outline: (§1)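 Compound treatment began 5 h after plating HepG2 cells (600/well) with NanoLuc luciferase and prosubstrate. Plates stayed at 37 C for 40 h; luminescence was captured at six time points, 0 h through 40 h.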

[4] = qHTS RealTime-Glo MT Cell Viability Assay in HEK293 cells - 32 hour (AID 1224868); note: nearly all actives have a fitted effect of over 50% in size; note: potency is the fitted concentration of half-maximal effect
Outline: (§2)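 Quantitative high-throughput screen of the Tox21 10K library in HEK293: cells and RealTime-Glo reagents plated together, compound added at 5 h, luminescence monitored through 40 h at 37 C.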

[5] = A CellTox Green Cytotoxicity Assay to monitor cytotoxicity in HEK293 cells - 0 hour (AID 1224869); note: nearly all actives have a fitted effect of over 50% in size; note: potency is the fitted concentration of half-maximal effect
Outline: (§3)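 HEK293 cells premixed with CellTox Green dye were seeded at 600 cells/well and left 5 h at 37 C/5% CO2 before pin transfer of 23 nL compound in DMSO. Fluorescence from dye bound to dead-cell DNA was read during 40 h treatment.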

[6] = qHTS RealTime-Glo MT Cell Viability Assay in HepG2 cells - 40 hour (AID 1224870); note: nearly all actives have a fitted effect of over 50% in size; note: potency is the fitted concentration of half-maximal effect
Outline: (§4)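 HepG2 cells mixed with RealTime-Glo MT reagents (NanoLuc plus cell-permeant prosubstrate) were seeded at 600 cells/well, incubated 5 h at 37 C/5% CO2, then pinned with compounds in DMSO; nonlytic luminescence tracked viability during 40 h treatment.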

[7] = qHTS RealTime-Glo MT Cell Viability Assay in HepG2 cells - 8 hour (AID 1224873); note: nearly all actives have a fitted effect of over 55% in size; note: potency is the fitted concentration of half-maximal effect
Outline: as §4

[8] = qHTS RealTime-Glo MT Cell Viability Assay in HEK293 cells - 40 hour (AID 1224874); conditions: RealTime-Glo luminescence; max response: stronger effect = lower value; note: nearly all actives have a fitted effect of over 50% in size; note: potency is the fitted concentration of half-maximal effect
Outline: (§5)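 HEK293 cells mixed with RealTime-Glo reagents (NanoLuc plus cell-permeant prosubstrate) at 600 cells/well, preincubated 5 h at 37 C/5% CO2, then given 23 nL compound in DMSO. Nonlytic luminescence from viable cells was read at 0, 8, 16, 24, 32 and 40 h.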

[9] = A CellTox Green Cytotoxicity Assay to monitor cytotoxicity in HEK293 cells - 24 hour (AID 1224875); note: nearly all actives have a fitted effect of over 45% in size; note: potency is the fitted concentration of half-maximal effect
Outline: as §3

[10] = qHTS RealTime-Glo MT Cell Viability Assay in HepG2 cells - 32 hour (AID 1224877); note: nearly all actives have a fitted effect of over 55% in size; note: potency is the fitted concentration of half-maximal effect
Outline: as §1

[11] = A CellTox Green Cytotoxicity Assay to monitor cytotoxicity in HepG2 cells - 24 hour (AID 1224878); note: nearly all actives have a fitted effect of over 45% in size; note: potency is the fitted concentration of half-maximal effect
Outline: (§6)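 HepG2 cells were seeded together with the CellTox Green dye at 600 cells/well, left 5 h at 37 C/5% CO2, then given compounds in DMSO. Fluorescence from dye bound to dead-cell DNA was read repeatedly over 40 h of treatment at 37 C.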

[12] = A CellTox Green Cytotoxicity Assay to monitor cytotoxicity in HepG2 cells - 40 hour (AID 1224879); note: nearly all actives have a fitted effect of over 40% in size; note: potency is the fitted concentration of half-maximal effect
Outline: as §6

[13] = qHTS RealTime-Glo MT Cell Viability Assay in HEK293 cells - 0 hour (AID 1224880); note: top concentration of the series differs between compounds; nearly all actives have a fitted effect of over 45% in size
Outline: as §5

[14] = A CellTox Green Cytotoxicity Assay to monitor cytotoxicity in HepG2 cells - 0 hour (AID 1224882); note: nearly all actives have a fitted effect of over 35% in size; note: potency is the fitted concentration of half-maximal effect
Outline: as §6

[15] = A CellTox Green Cytotoxicity Assay to monitor cytotoxicity in HepG2 cells - 32 hour (AID 1224883); note: nearly all actives have a fitted effect of over 50% in size; note: potency is the fitted concentration of half-maximal effect
Outline: as §6

[16] = A CellTox Green Cytotoxicity Assay to monitor cytotoxicity in HepG2 cells - 16 hour (AID 1224876); note: nearly all actives have a fitted effect of over 45% in size; note: potency is the fitted concentration of half-maximal effect
Outline: as §6

[17] = A CellTox Green Cytotoxicity Assay to monitor cytotoxicity in HEK293 cells - 32 hour (AID 1224881); note: nearly all actives have a fitted effect of over 40% in size; note: potency is the fitted concentration of half-maximal effect
Outline: as §3

[18] = A CellTox Green Cytotoxicity Assay to monitor cytotoxicity in HEK293 cells - 40 hour (AID 1224871); note: nearly all actives have a fitted effect of over 45% in size; note: potency is the fitted concentration of half-maximal effect
Outline: as §3

[19] = qHTS RealTime-Glo MT Cell Viability Assay in HEK293 cells - 16 hour (AID 1224872); note: nearly all actives have a fitted effect of over 50% in size; note: potency is the fitted concentration of half-maximal effect
Outline: as §2

[20] = qHTS assay to identify small molecule agonists of H2AX - cell viability counter screen (AID 1224847; calls by dose curve; note: nearly all actives have a fitted effect of over 30% in size; note: potency is the fitted concentration of half-maximal effect)
Outline: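 Counter-screen for viability: CellTiter-Glo ATP luminescence read after 3 h compound treatment (15-point titration, 0.76% DMSO final) of CHO-K1 cells at 37C, with 30 min room-temperature reagent incubation.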
% is set by controls: 0 for no effect and ±100 for the full control effect.

c1ccc(-c2ccc(C(c3ccccc3)n3ccnc3)cc2)cc1 (stereo not drawn)
active: Potency [1] 23.7 µM | Potency [4] 30.1 µM | Potency [8] 26.8 µM
inactive: activity change, positive = activation [2] -54.4% [at 42.5 µM] | Potency [3] | Potency [5] | Potency [6] | Potency [7] | Potency [9] | Potency [10] | Potency [11] | Potency [12] | Potency [13] | Potency [14] | Potency [15]

CCN(CCC#N)c1ccc(N=Nc2ccc([N+](=O)[O-])cc2)cc1
active: activity change, positive = activation [2] 15.7%
inactive: Potency [1] | Potency [3] | Potency [5] | Potency [6] | Potency [7] | max response [8] 0.454% | Potency [9] | Potency [16] | Potency [10] | Potency [11] | Potency [12] | Potency [13] | Potency [17] | Potency [14] | Potency [15]

CN1CCN(CCCN2c3ccccc3Sc3ccc(C(F)(F)F)cc32)CC1
active: Potency [1] 33.5 µM | Potency [3] 23.9 µM | Potency [4] 23.9 µM | Potency [18] 26.8 µM | Potency [19] 21.3 µM | Potency [8] 23.9 µM | Potency [9] 23.9 µM | Potency [16] 23.9 µM | Potency [10] 23.9 µM | Potency [11] 21.3 µM | Potency [12] 23.9 µM | Potency [17] 23.9 µM | Potency [15] 21.3 µM
inactive: activity change, positive = activation [2] -69.1% [at 42.5 µM] | Potency [5]

CC(C)(C)c1ccc(OC2CCCCC2O)cc1 (stereo not drawn)
inactive: Potency [3] | Potency [5] | Potency [6] | Potency [7] | Potency [10] | Potency [13]
active: Potency [20] 71.3 µM | Potency [9] 54.9 µM

Cc1ccc(Cl)c(N)c1Cl
inactive: Potency [1] | activity change, positive = activation [2] -0.961% | Potency [3] | Potency [4] | Potency [5] | Potency [19] | Potency [7] | max response [8] -1.11% | Potency [16] | Potency [13]

NCc1cccc(C2CCN(C(=O)c3ccc(C#Cc4ccccc4F)o3)CC2)c1
active: Potency [20] 56.6 µM | Potency [3] 54.9 µM | Potency [18] 54.9 µM | Potency [19] 49 µM | Potency [7] 49 µM | Potency [9] 49 µM | Potency [16] 38.9 µM | Potency [12] 43.6 µM | Potency [17] 49 µM | Potency [15] 43.6 µM
inactive: Potency [5] | Potency [13]

C1=CCCC1
inactive: Potency [20] | Potency [3] | Potency [6] | Potency [7] | Potency [16] | Potency [11] | Potency [12] | Potency [14] | Potency [15]

CC(=O)[C@]1(O)Cc2c(O)c3c(c(O)c2[C@@H](O[C@H]2C[C@H](N)[C@H](O)[C@H](C)O2)C1)C(=O)c1ccccc1C3=O
active: Potency [3] 6.01 µM | Potency [19] 0.535 µM | Potency [8] 0.0601 µM | Potency [16] 21.3 µM | Potency [15] 23.9 µM
inactive: Potency [20] | Potency [5] | Potency [18] | Potency [9] | Potency [13] | Potency [17]

O=C1OC(O)C(C(Cl)Cl)=C1Cl (stereo not drawn)
inactive: Potency [20] | Potency [5] | Potency [18] | Potency [7] | Potency [9] | Potency [16] | Potency [13] | Potency [17] | Potency [14]
active: Potency [12] 35.7 µM | Potency [15] 45 µM

CN(C/C=C/c1ccccc1)Cc1cccc2ccccc12
active: Potency [20] 43.8 µM | Potency [5] 19 µM | Potency [18] 21.3 µM | Potency [9] 19 µM | Potency [16] 23.9 µM | Potency [11] 23.9 µM | Potency [12] 21.3 µM | Potency [17] 19 µM | Potency [14] 19 µM | Potency [15] 23.9 µM
inactive: Potency [19] | Potency [13]

O=C(Cl)c1ccc(Cl)cc1Cl
inactive: Potency [20] | Potency [5] | Potency [7] | Potency [13] | Potency [14]
active: Potency [18] 49 µM | Potency [12] 54.9 µM | Potency [15] 54.9 µM

Nc1ccc(Oc2cccc(Oc3ccc(N)cc3)c2)cc1
inactive: activity change, positive = activation [2] -57.1% | Potency [3] | Potency [5] | Potency [6] | Potency [18] | Potency [19] | Potency [7] | Potency [9] | Potency [16] | Potency [11] | Potency [12] | Potency [14] | Potency [15]
active: Potency [1] 4.33 µM

c1ccc(-c2ccccc2-c2ccccc2)cc1
inactive: Potency [3] | Potency [5] | Potency [6] | Potency [18] | Potency [7] | max response [8] -10.2% | Potency [9] | Potency [16] | Potency [10] | Potency [11] | Potency [12] | Potency [13] | Potency [17] | Potency [14] | Potency [15]

CCCCC/C=C\C=C\C(=O)OCC
active: Potency [6] 51 µM | Potency [18] 20.3 µM | Potency [8] 57.2 µM | Potency [11] 22.8 µM | Potency [12] 36.1 µM | Potency [15] 25.6 µM
inactive: Potency [20] | Potency [5] | Potency [7] | Potency [9] | Potency [16] | Potency [13] | Potency [14]

CC(=O)N(C)C
inactive: Potency [13]

O=C(CCN1CCC(c2ccccc2)C1)c1ccc2c(c1)OCCO2 (stereo not drawn)
inactive: Potency [5] | Potency [9] | Potency [16] | Potency [13] | Potency [14]
active: Potency [6] 21.3 µM | Potency [12] 26.8 µM | Potency [15] 26.8 µM

CCCCCCCCCCCCCCCCCCNC(=O)OC1CCN(C(=O)OC[C@H](COC(=O)N(Cc2cccc[n+]2CC)C(=O)c2ccccc2OC)OC)CC1
inactive: activity change, positive = activation [2] -55.2% [at 42.5 µM] | Potency [5] | Potency [13] | Potency [14]
active: Potency [1] 10.6 µM | Potency [19] 21.3 µM | Potency [8] 9.52 µM

N#Cc1ccc(C/C(=N/NC(=O)Nc2ccc(OC(F)(F)F)cc2)c2cccc(C(F)(F)F)c2)cc1
inactive: Potency [20] | Potency [5] | Potency [18] | Potency [19] | Potency [7] | max response [8] -2.78% | Potency [9] | Potency [16] | Potency [11] | Potency [12] | Potency [13] | Potency [17] | Potency [14] | Potency [15]

O=C1Cc2ccccc2C1
inactive: Potency [13]

C=CCc1cc(S(=O)(=O)c2ccc(O)c(CC=C)c2)ccc1O
active: Potency [1] 61.1 µM | Potency [4] 27.5 µM | Potency [8] 24.5 µM
inactive: activity change, positive = activation [2] -45.3% | Potency [5] | Potency [18] | Potency [9] | Potency [16] | Potency [11] | Potency [12] | Potency [17] | Potency [14] | Potency [15]
